hDAT+cocaine: changed hDAT dopamine uptake under cocaine IC80, either direction, primary screen, cocaine antagonist project, cell-based, LLC-PK1 hDAT, [14C]-dopamine uptake, MLSMR; Sodium-dependent dopamine transporter (Homo sapiens), Q01959; LLC-PK1 hDAT cells, [14C]-dopamine uptake with cocaine IC80; actives deviate in either direction; B-score at 10 µM; 110,000 tested, 1.3% active; AID 449768, 2010;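 active = Z score or B-score, a plate-position-corrected score, falls beyond the plate's 99.7% confidence bounds, in either direction; inactive = both scores lie inside the 99.7% bounds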;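 also: scored against the spread of the other compound wells on the same plate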
Candida biofilm: clotrimazole potentiators killing Candida biofilms, primary screen, with clotrimazole, Alamar Blue. C. albicans biofilm + clotrimazole. inhibition, % at 6 µM. 85,000 tested, 0.14% active;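 active = inhibition above 20%; inactive = inhibition below 20%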;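 also: preformed 24 hr biofilms exposed to compound for 48 hr; 0% = biofilm without compound and 100% = blank killed by clotrimazole plus chlorhexidine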
TNAP act DEA: human TNAP enzyme activators, primary screen, biochemical, luminescent, intermediate phosphate acceptor level | Alkaline phosphatase, tissue-nonspecific isozyme (Homo sapiens), P05186 | 64,000 tested, under 10 active | purified TNAP, CDP-star luminescence, 100 mM DEA, 30 min; active compounds read high; scale: 0 levamisole-inhibited, 1 vehicle-only enzyme | activation factor at 20 µM;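 active = activation factor of at least 2 at 20 µM, relative to controls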
D1 mod: D1 CRE-luciferase signal change, two-sided – cell-based, HEK293 D1, dopamine EC30, D1 allosteric modulator project, primary screen; D(1A) dopamine receptor (Homo sapiens), P21728; dopamine EC30 potentiation; actives deviate in either direction; B-score at 10 µM; 58,000 tested, 5.9% active; AID 641, 2007;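 active = luminescence count or its row- and column-corrected plate score outside the 99.7% band of the plate's sample wells, on either side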
HePTP inhibitor: inhibitors of human HePTP phosphatase, primary screen, biochemical, absorbance, leukemia target; 110,000 tested, 0.64% active; inhibition, % at 20 µM; AID 521, 2006; recombinant HePTP phosphatase activity, OD absorbance; Tyrosine-protein phosphatase non-receptor type 7 (Homo sapiens), P35236; in the data active = inhibition above about 50%;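 also: plate controls were vehicle for no effect and reference inhibitor for full effect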
Target sequence (P35236 whole entry, looked up): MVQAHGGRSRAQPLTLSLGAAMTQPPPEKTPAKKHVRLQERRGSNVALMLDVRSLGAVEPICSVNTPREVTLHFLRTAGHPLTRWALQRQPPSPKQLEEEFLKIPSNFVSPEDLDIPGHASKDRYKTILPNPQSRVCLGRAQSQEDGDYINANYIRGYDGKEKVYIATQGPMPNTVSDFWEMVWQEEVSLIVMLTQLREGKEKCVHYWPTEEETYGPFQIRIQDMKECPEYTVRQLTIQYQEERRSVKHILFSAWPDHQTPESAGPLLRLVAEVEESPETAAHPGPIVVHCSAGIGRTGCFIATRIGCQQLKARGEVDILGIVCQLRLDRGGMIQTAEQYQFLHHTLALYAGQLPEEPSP
PLAP activator: PLAP enzyme activators, biochemical, luminescence, HTS; purified PLAP enzyme, luminescent substrate read-out; active compounds read high; activation fold at 20 µM; 96,000 tested, 1.2% active; AID 696, 2007; in the data active = activation fold above about 2
* hit, by the source's call. Shown is part of a subset that was picked to be rich in hits.

For CCOC(=O)c1sc(-c2ccc(Br)cc2)cc1N the results were hDAT+cocaine 0.0959, Candida biofilm 7.2 and PLAP activator 1.
Screening COC(=O)c1sc(NC(=O)c2cc3c(s2)CCCC3)nc1C returned hDAT+cocaine -0.278, Candida biofilm 6.9, TNAP act DEA 0.9, D1 mod -2.08, HePTP inhibitor 9.9 and PLAP activator 0.9.
Screening CCCCOc1ccc(NC(=O)C2CC(=O)N(c3ccccc3)C2)cc1 (stereo not drawn) returned HePTP inhibitor -3.2.
For Cc1ccc(C)n1-c1cc(C(=O)O)ccc1O the results were HePTP inhibitor 103.2*.
Screening COc1ccccc1-c1nnc2sc(C3CCCCC3)nn12 returned hDAT+cocaine 1.85*, Candida biofilm 5.2, TNAP act DEA 0.9, HePTP inhibitor 6.1 and PLAP activator 0.9.
Screening CCOC(=O)C(=CNc1ccccc1C)C(=O)OCC returned hDAT+cocaine 0.802 and PLAP activator 0.9.
Screening O=c1[nH]c2cc(Br)cnc2nc1/C=C(\O)c1ccc(F)cc1 returned hDAT+cocaine 0.0458 and PLAP activator 1.
For CCc1nn2c(N)c(/C=C3\C=C(Br)C=CC3=O)c(=O)nc2s1 the results were HePTP inhibitor 8.8.
Screening O=C(Cn1ncc2c(=O)oc3ccccc3c21)N1CCc2ccccc2C1 returned hDAT+cocaine -0.88, Candida biofilm 22.4*, TNAP act DEA 1 and HePTP inhibitor 3.3.
Screening C=CCn1c(SCc2cc(=O)n3ccsc3n2)nc2sc(C)c(C)c2c1=O returned hDAT+cocaine -1.23, Candida biofilm 4.5, TNAP act DEA 0.9, D1 mod 4.02*, HePTP inhibitor 8.3 and PLAP activator 0.9.
`CCOC(=O)C1CCN(C(=O)COC(=O)COc2ccccc2OC)CC1` gave hDAT+cocaine -8.48*, Candida biofilm 5.8, TNAP act DEA 0.9, D1 mod -0.519, HePTP inhibitor 5.9 and PLAP activator 1.3.
Screening CNC(=O)c1c(N)sc2c1CCCCC2 returned hDAT+cocaine -0.371, Candida biofilm 4.2, TNAP act DEA 1, D1 mod 0.44, HePTP inhibitor 5.5 and PLAP activator 1.3.
CCN(CC)c1ccc(N2C(=O)/C(=C/c3cc(OC)c(OC)c(OC)c3)SC2=S)cc1 was read as HePTP inhibitor 0.3.
Screening COc1ccc(OC)c(Nc2cc(C)nc3nc(C)nn23)c1 returned hDAT+cocaine -0.0392, Candida biofilm 10.9, TNAP act DEA 1, D1 mod 0.352, HePTP inhibitor 4.6 and PLAP activator 2*.
`CCc1ccccc1NC1=C(Cl)C(=O)N(c2ccc(Br)cc2)C1=O` gave HePTP inhibitor 6.8.
`CCCCN(CC)Cc1ccc(CNC(=O)Nc2ccccc2)o1` gave hDAT+cocaine -2.53*, Candida biofilm -2.2 and PLAP activator 0.8.
Screening COc1cc(/C=N\N2CCN(Cc3ccc(C)cc3)CC2)cc(Br)c1O returned HePTP inhibitor 77.2*.
`CCCCN(CC)Cc1ccc(CNC(=O)Nc2ccc(OC)cc2OC)o1` gave hDAT+cocaine -0.377, Candida biofilm 4.7, TNAP act DEA 1, D1 mod -0.276, HePTP inhibitor 5.8 and PLAP activator 1.3.
For COc1ccc(C)cc1NC(=S)NNC(=O)c1ccccc1Cl the results were hDAT+cocaine 1.21, Candida biofilm -8.0 and PLAP activator 2.9*.
`Cc1cccc(N2CCN(CC(=O)Nc3nccs3)CC2)c1C` gave hDAT+cocaine 0.854 and PLAP activator 2.3*.
`COC(=O)c1c(N)sc(C)c1-c1ccc(Cl)cc1` gave HePTP inhibitor -20.7.
For CCOc1ccc(C2/C(=C(/O)c3ccc(OC)cc3)C(=O)C(=O)N2c2cc(C)on2)cc1OC (stereo not drawn) the results were hDAT+cocaine 3.6*, Candida biofilm 8.8, TNAP act DEA 0.9, D1 mod 0.0961, HePTP inhibitor 9.8 and PLAP activator 1.5.
For Cc1cc(C)c2c(c1)=C(c1sc(N)nc1O)C(=O)N=2 the results were HePTP inhibitor 69.2*.
CC1CCN(C(=O)CCNC(=O)Cn2cnc3sc4c(c3c2=O)CCCC4)CC1 was read as hDAT+cocaine 0.762, Candida biofilm 3.8 and PLAP activator 2.1*.
Screening CCC(=O)NC(Nc1ccc(F)c(Cl)c1)(C(F)(F)F)C(F)(F)F returned HePTP inhibitor -4.4.
